{
  "source": "the supplement of paper PMC8728848",
  "assay_in_all_cases": "glycan array binding signal (z-score within array); higher = stronger binding",
  "details_in_all_cases": "glycan notation: IUPAC condensed, linker removed",
  "key": {"[1]": {"molecular_target": "Fuc(a1-2)Gal(b1-3)GlcNAc(b1-2)Man(a1-3)[Fuc(a1-2)Gal(b1-3)GlcNAc(b1-2)Man(a1-6)]Man(b1-4)GlcNAc(b1-4)GlcNAc", "in_short": "(§1)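 Glycan array data were curated from 3228 arrays in the Consortium for Functional Glycomics database and kept only where the protein sequence was available. Glycan names were converted to IUPAC-condensed notation, and columns mapping to the same glycan were averaged. The binding signal is a within-array Z-score, averaged across arrays of the same protein sequence at different concentrations or buffers and across linkers. Negative Z-scores can be read as non-binding.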"}, "[2]": {"molecular_target": "Fuc(a1-2)Gal(b1-3)GlcNAc(b1-3)GalNAc", "in_short": "as §1"}, "[3]": {"molecular_target": "Fuc(a1-2)Gal(b1-3)GlcNAc(b1-3)[Fuc(a1-2)Gal(b1-3)GlcNAc(b1-6)]GalNAc", "in_short": "as §1"}, "[4]": {"molecular_target": "Fuc(a1-2)Gal(b1-3)GlcNAc6S", "in_short": "as §1"}, "[5]": {"molecular_target": "Fuc(a1-2)Gal(b1-4)GlcNAc(b1-2)Man", "in_short": "as §1"}, "[6]": {"molecular_target": "Fuc(a1-2)[Gal(a1-3)]Gal(b1-3)GlcNAc(b1-2)Man(a1-3)[Fuc(a1-2)[Gal(a1-3)]Gal(b1-3)GlcNAc(b1-2)Man(a1-6)]Man(b1-4)GlcNAc(b1-4)[Fuc(a1-6)]GlcNAc", "in_short": "as §1"}, "[7]": {"molecular_target": "Fuc(a1-2)[Gal(a1-3)]Gal(b1-4)GlcNAc(b1-2)Man(a1-3)[Fuc(a1-2)[Gal(a1-3)]Gal(b1-4)GlcNAc(b1-2)Man(a1-6)]Man(b1-4)GlcNAc(b1-4)GlcNAc", "in_short": "as §1"}, "[8]": {"molecular_target": "Fuc(a1-2)[Gal(a1-3)]Gal(b1-4)GlcNAc(b1-2)Man(a1-3)[Fuc(a1-2)[Gal(a1-3)]Gal(b1-4)GlcNAc(b1-2)Man(a1-6)]Man(b1-4)GlcNAc(b1-4)[Fuc(a1-6)]GlcNAc", "in_short": "as §1"}, "[9]": {"molecular_target": "Fuc(a1-2)[GalNAc(a1-3)]Gal(b1-3)GlcNAc(b1-6)GalNAc", "in_short": "as §1"}, "[10]": {"molecular_target": "Fuc(a1-2)[GalNAc(a1-3)]Gal(b1-4)[Fuc(a1-3)]GlcNAc(b1-3)GalNAc", "in_short": "as §1"}, "[11]": {"molecular_target": "Fuc(a1-3)[Gal(b1-4)]GlcNAc(b1-6)[Gal(b1-3)GlcNAc(b1-3)]Gal(b1-4)Glc", "in_short": "as §1"}, "[12]": {"molecular_target": "Fuc(a1-3)[Gal3S(b1-4)]Glc", "in_short": "as §1"}, "[13]": {"molecular_target": "Fuc(a1-3)[GalNAc(b1-4)]GlcNAc", "in_short": "as §1"}, "[14]": {"molecular_target": "Fuc(a1-4)GlcNAc", "in_short": "as §1"}, "[15]": {"molecular_target": "Gal(a1-3)Gal(b1-3)GlcNAc(b1-2)Man", "in_short": "as §1"}, "[16]": {"molecular_target": "Gal(a1-3)GalNAc", "in_short": "as §1"}, "[17]": {"molecular_target": "Gal(a1-4)GlcNAc", "in_short": "as §1"}, "[18]": {"molecular_target": "Gal(b1-2)Gal", "in_short": "as §1"}, "[19]": {"molecular_target": "Gal(b1-3)GlcNAc(b1-2)Man(a1-3)[Gal(b1-3)GlcNAc(b1-2)Man(a1-6)]Man(b1-4)GlcNAc(b1-4)GlcNAc", "in_short": "as §1"}, "[20]": {"molecular_target": "Gal(b1-3)GlcNAc(b1-2)Man(a1-3)[Gal(b1-3)GlcNAc(b1-2)Man(a1-6)]Man(b1-4)GlcNAc(b1-4)[Fuc(a1-6)]GlcNAc", "in_short": "as §1"}, "[21]": {"molecular_target": "Gal(b1-3)GlcNAc(b1-3)Gal(b1-4)[Fuc(a1-3)]GlcNAc", "in_short": "as §1"}, "[22]": {"molecular_target": "Gal(b1-3)GlcNAc(b1-6)[Gal(b1-3)]GalNAc", "in_short": "as §1"}, "[23]": {"molecular_target": "Gal(b1-4)Glc6S", "in_short": "as §1"}, "[24]": {"molecular_target": "Gal(b1-4)GlcNAc(b1-2)Man", "in_short": "as §1"}, "[25]": {"molecular_target": "Gal(b1-4)GlcNAc(b1-2)Man(a1-3)Man(b1-4)GlcNAc(b1-4)GlcNAc", "in_short": "as §1"}, "[26]": {"molecular_target": "Gal(b1-4)GlcNAc(b1-2)[Gal(b1-4)GlcNAc(b1-4)]Man(a1-3)[Gal(b1-4)GlcNAc(b1-2)[Gal(b1-4)GlcNAc(b1-6)]Man(a1-6)]Man(b1-4)GlcNAc(b1-4)GlcNAc", "in_short": "as §1"}, "[27]": {"molecular_target": "Gal(b1-4)GlcNAc(b1-3)Gal(b1-4)GlcNAc(b1-2)Man(a1-3)[Gal(b1-4)GlcNAc(b1-3)Gal(b1-4)GlcNAc(b1-2)Man(a1-6)]Man(b1-4)GlcNAc(b1-4)[Fuc(a1-6)]GlcNAc", "in_short": "as §1"}, "[28]": {"molecular_target": "Gal(b1-4)GlcNAc(b1-3)Gal(b1-4)GlcNAc(b1-3)Gal(b1-4)GlcNAc(b1-2)Man(a1-3)[Gal(b1-4)GlcNAc(b1-3)Gal(b1-4)GlcNAc(b1-3)Gal(b1-4)GlcNAc(b1-2)Man(a1-6)]Man(b1-4)GlcNAc(b1-4)[Fuc(a1-6)]GlcNAc", "in_short": "as §1"}, "[29]": {"molecular_target": "GalNAc(b1-3)Gal(a1-4)Gal(b1-4)GlcNAc(b1-3)Gal(b1-4)Glc", "in_short": "as §1"}, "[30]": {"molecular_target": "GalNAc(b1-4)GlcNAc6S", "in_short": "as §1"}},
  "note": "The entries come from a sample that favours the strongest signals as a whole.",
  "data": [
    {"binder": "PX9916F-bfa-443-24-443 (Bacteroides fragilis) (protein) DIRPVGSVIPQTAEEYRALLARAYLNVPNDRGLACLRSDEMLVNDNEYDRNSYGDIERWNDVSPFPGTSQFTWSNFYNVLFIANQVIESQKEITEGTPEVVNQLVGEAHLLRAYLHFVLVNLHGQPYTKSGALNSKSIPLKLDTDLEKTLGRNTVEEVYTSILSDIEHARELINKEKWETVFSYRFNVLSVDALQSRVSLYMGAWPKCLESAEAVLAKKSVLVDMNETPLALPNHFESVESITALEQVMGSSVNNAVWVPATFLALYQEGDKRLAAYFAAPDENGNRKSSKGGKREFSCTFRVGELYLNAAEAAANMDKLPHARMRLLELMRKRYTPEAYDKKENAVNVMDKNALISEILNERARELAFEGHRWFDLRRTTRPRMVKVLQGKTYILEQDDPRYTIPIPRDAIAANPGLAN", "values": [
      {"measurement": "glycan array binding signal (z-score)", "setting": "[1]", "value": 3.24},
      {"measurement": "glycan array binding signal (z-score)", "setting": "[2]", "value": 0.31},
      {"measurement": "glycan array binding signal (z-score)", "setting": "[3]", "value": -0.372},
      {"measurement": "glycan array binding signal (z-score)", "setting": "[4]", "value": -0.338},
      {"measurement": "glycan array binding signal (z-score)", "setting": "[5]", "value": 0.848},
      {"measurement": "glycan array binding signal (z-score)", "setting": "[6]", "value": 8.18},
      {"measurement": "glycan array binding signal (z-score)", "setting": "[7]", "value": 8.54},
      {"measurement": "glycan array binding signal (z-score)", "setting": "[8]", "value": 2.44},
      {"measurement": "glycan array binding signal (z-score)", "setting": "[9]", "value": 0.212},
      {"measurement": "glycan array binding signal (z-score)", "setting": "[10]", "value": 2.91},
      {"measurement": "glycan array binding signal (z-score)", "setting": "[11]", "value": 3.87},
      {"measurement": "glycan array binding signal (z-score)", "setting": "[12]", "value": 0.001},
      {"measurement": "glycan array binding signal (z-score)", "setting": "[13]", "value": 0.251},
      {"measurement": "glycan array binding signal (z-score)", "setting": "[14]", "value": 1.76},
      {"measurement": "glycan array binding signal (z-score)", "setting": "[15]", "value": -0.056},
      {"measurement": "glycan array binding signal (z-score)", "setting": "[16]", "value": -0.469},
      {"measurement": "glycan array binding signal (z-score)", "setting": "[17]", "value": -0.265},
      {"measurement": "glycan array binding signal (z-score)", "setting": "[18]", "value": 0.596},
      {"measurement": "glycan array binding signal (z-score)", "setting": "[19]", "value": 0.347},
      {"measurement": "glycan array binding signal (z-score)", "setting": "[20]", "value": 1.79},
      {"measurement": "glycan array binding signal (z-score)", "setting": "[21]", "value": -0.126},
      {"measurement": "glycan array binding signal (z-score)", "setting": "[22]", "value": 0},
      {"measurement": "glycan array binding signal (z-score)", "setting": "[23]", "value": 0.038},
      {"measurement": "glycan array binding signal (z-score)", "setting": "[24]", "value": 2.63},
      {"measurement": "glycan array binding signal (z-score)", "setting": "[25]", "value": -0.479},
      {"measurement": "glycan array binding signal (z-score)", "setting": "[26]", "value": -0.78},
      {"measurement": "glycan array binding signal (z-score)", "setting": "[27]", "value": 0.44},
      {"measurement": "glycan array binding signal (z-score)", "setting": "[28]", "value": 2.81},
      {"measurement": "glycan array binding signal (z-score)", "setting": "[29]", "value": 0.078},
      {"measurement": "glycan array binding signal (z-score)", "setting": "[30]", "value": 0.581}
    ]}
  ]
}
